PubChem BioAssay (NCATS)
Results filed as inconclusive are left out. Entries that show only a call come without a potency. Values without a mark were called inactive. Activity calls are given as the source filed them. Calls come from the whole dose curve; as a rule, active = well fitted cell-killing curve with a large enough effect; inconclusive = small, poorly fitted or top-dose-only effect, or effect the other way; inactive = no such curve, though single readings can be large or run the other way.

Experiment: Viability qHTS for spleen associated tyrosine kinase inhibitor (SYKi) drug resistant MV4-11 cells (AID 1963824); note: nearly all actives have a fitted effect of over 35% in size
Conditions: SYKi-resistant MV4-11 viability, CellTiter-Glo, 72 h; series mostly up to 45 µM
Method in brief: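 CellTiter-Glo luminescence, read 10 min after reagent addition, reports viability after a 72 hr compound exposure. Cells are an MV4-11 line made resistant to SYK inhibition, seeded at 500 per well onto compound-containing plates.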
Potency is the fitted concentration of half-maximal effect.

SMILES	Potency	viability, % of control
COc1cc2c(cc1O)C1(OC)Cc3ccc4c(c3C1N(C)CC2)OCO4 (stereo not drawn)	5.08 µM (active)	–
C[C@@H]1O[C@@H](O[C@H]2[C@H](OC(=O)[C@]34CCC(C)(C)C[C@H]3C3=CCC5[C@@]6(C)CC[C@H](O[C@@H]7O[C@H](C(=O)O)[C@@H](O)[C@H](O)[C@H]7O[C@@H]7O[C@H](CO)[C@H](O)[C@H](O)[C@H]7O)[C@@](C)(C=O)C6CC[C@@]5(C)[C@]3(C)C[C@H]4O)O[C@H](C)[C@H](O[C@@H]3O[C@H](C)[C@H](O)[C@H](O)[C@H]3O)[C@@H]2O)[C@H](O)[C@H](O)[C@H]1O[C@@H]1OC[C@@H](O)[C@H](O[C@@H]2O[C@H](CO)[C@@H](O)[C@H](O)[C@H]2O)[C@H]1O (stereo partly drawn)	–	5.67% [at 4.97 µM]
CC(=O)OCC(=O)[C@@]12O[C@@H]1C[C@H]1[C@@H]3CC=C4C[C@@H](O)CC[C@]4(C)[C@H]3CC[C@@]12C	18.4 µM (active)	–
CC1CCC2(C(=O)OC3OC(CO)C(O)C(O)C3O)CCC3(C)C(=CCC4C5(C)CCC(O)C(C)(CO)C5CCC43C)C2C1(C)O (stereo not drawn)	inactive	–
CC(N)C1CCC(C(=O)Nc2ccncc2)CC1 (stereo not drawn)	inactive	–
CS(=O)(=O)c1ccccc1N1CCN(c2nc3c(c(=O)[nH]2)CSCC3)CC1	inactive	–
CC(C)C1=CC2=CCC3[C@](C)(CCC[C@@]3(C)C(=O)O)C2CC1O (stereo partly drawn)	inactive	–
O=C1CC2(CCCC2)[C@H](O)C(=O)N1CCCCN1CCN(c2ncccn2)CC1	inactive	–
